Target: AMP-activated protein kinase, AMPK (Homo sapiens) (UniProt P54646+O43741+P54619+Q9UGJ0+Q9Y478+Q13131+Q9UGI9)
Assay: AMP-dependent Kinase enzyme assay. An in vitro enzyme assay that detects ADP turnover that is directly proportional to AMPK activity. This uses naive AMPK that is activated during the assay with MK-8722
Assay type: functional
Design: scale not given: direction of the effect not stated beside the values
Details: 30 µM

SMILES	Percent Effect [%]
CC(NCc1ccnc(OC2CCC2)c1)c1cnn(C)c1 (centres undefined)	6.18
NC(=O)c1ccc(NC2CCOC3(CCCC3)C2)nn1 (centres undefined)	0.506
Cc1cc(C)n(CCN2CCC(N(C)Cc3nnc(C)n3C)C2)n1 (centres undefined)	3.54
CNC(=O)CCOC(=O)c1cccc(-n2ccc(C(F)(F)F)n2)c1	3.59
CCCn1ccnc1-c1cccc(NC2CCOC2)c1 (centres undefined)	1.21
O=C(C1CCCN(CCc2ccc3c(c2)CCO3)C1)N1CCCC1 (centres undefined)	1.69
COc1ccc2c(c1)OCC(Cc1cc(C(=O)N3CCCC3)ccn1)C2 (centres undefined)	0.531
CCc1noc(C(C)Sc2nnc(C3CC3)n2CC(N)=O)n1 (centres undefined)	-8.4
CC(C)[C@H](N)C(=O)N1CCCC(C2=Nc3ccccc3S(=O)(=O)N2)C1 (some centres undefined)	7.27
NC(=O)C1CCCN1Cc1nccn1CC(F)(F)F (centres undefined)	1.35
COCCC1(C(=O)O)CCN(c2cc(C)c3ccccc3n2)CC1	3.32
COc1cccc(CN(C)Cc2[nH]c3ccccc3c2C)c1O	-44.5
COCCOc1ccc(F)cc1NCc1nc2ccccc2n1C	8.68
Fc1ccccc1OC1CCN(CCn2cc3ccccc3n2)CC1	6.19
CCN(Cc1ccoc1)C(=O)Nc1ccccc1CN1CCOCC1	4.22
Cc1cc(N2CCC3(CCCN(CCO)C3=O)C2)nc2cc(Cl)ccc12 (centres undefined)	10
CCOC(=O)N1CCC(NC(=O)c2cccc(C3CCCNC3)c2)CC1 (centres undefined)	7.59
CN1CCC(c2n[nH]c(=O)n2-c2cccc(Cl)c2)CC1	65.1
CC(C)N(CCO)C(=O)c1cc(COc2ccc3c(c2)CCCC3)on1	-2.41
CCn1ncc(CN2CCC(c3ncc(Cl)cc3S(C)(=O)=O)CC2)c1C	6.21

SMILES	Percent Effect [%]
CS(=O)(=O)NC1CCN(Cc2coc(-c3ccccc3)n2)CC1	0.161
CSCC(=O)N1CCN(CC(O)C(C)(C)C)CC1 (centres undefined)	-3.62
CC(C)c1noc(OCC(=O)N2CCCCC2C)n1 (centres undefined)	-1.04
c1ccc2oc(N3CCC(c4nncn4C4CC4)CC3)nc2c1	8.44
Cc1c(C(=O)NCCC(=O)N2CCCC2)cccc1-c1ccccn1	13.9
CC[C@@H](CO)NC(=O)c1cc(COc2ccc(OC)cc2Cl)[nH]n1	-0.681
Cc1nc(C2CCCN2CCOCC2CC2)no1 (centres undefined)	-0.854
Cc1cnn(CCNCC(=O)N2CCN(c3ccccc3)CC2)c1	-5.8
CCN(CC)S(=O)(=O)c1cc(Br)ccc1OC	-4.57
CC(C)Oc1cccc(CN(C)C(=O)Nc2cccn(C)c2=O)c1	-63
COC(=O)c1ccc(NC(=O)CCNCc2ccco2)cc1	2.04
CCN(CC(=O)NC)C(=O)c1sc(Cc2ccccc2)nc1C	-3.98
Cc1cc(NC(=O)NCCC(=O)N2CCCc3ccccc32)no1	-0.372
O=C(O)C1(O)CCN(c2ccc3cccc(Cl)c3n2)CC1	13.6
O=C(c1coc(-c2ccccc2)n1)N1CCCCC1	0.702
O=C(NCC(O)c1cccc(F)c1)C1CCN(C2CCCCC2)CC1 (centres undefined)	-10
O=C(CNc1ccc(OC2CCOC2)cc1)NCc1ccc(F)cc1 (centres undefined)	18.1
CS(=O)(=O)CC1(CNc2cc(C#N)c3cc(Cl)ccc3n2)CC1	-0.595
COCC[C@]1(O)CCN(CC(=O)NCc2ccccn2)C[C@H]1C	9.06
